# Data reported in PubChem BioAssay (NCI).
# This is part of a sample that, as a whole, favours compounds with a hit. Of some 83,000 tested, about 20% had one in any assay.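 Treatment: one concentration, 48 hours, 96-well format. Scoring: percent growth, with anything below 10 considered active.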 Unmarked numbers belong to inactive results. Active and inactive are the calls of the source.
# Experiments:
# Assay in all cases: NCI-60 one-dose screen, 48 h (100 = growth as untreated, 0 = no growth, -100 = all killed)
# Settings in all cases: 10 µM unless noted
# [1] = tested on: EKVX NSCLC
# [2] = tested on: SN12C renal
# [3] = tested on: UO-31 renal
# [4] = tested on: TK-10 renal
# [5] = tested on: ACHN renal
# [6] = tested on: CAKI-1 renal
# [7] = tested on: A498 renal
# [8] = tested on: CCRF-CEM leukemia
# [9] = tested on: MOLT-4 leukemia
# [10] = tested on: SR leukemia
# [11] = tested on: RPMI-8226 leukemia
# [12] = tested on: OVCAR-8 ovarian
# [13] = tested on: OVCAR-5 ovarian
# [14] = tested on: OVCAR-4 ovarian
# [15] = tested on: SK-OV-3 ovarian
# [16] = tested on: IGROV1 ovarian
# [17] = tested on: OVCAR-3 ovarian
# [18] = tested on: HS 578T breast
# [19] = tested on: NCI/ADR-RES ovarian
# [20] = tested on: T-47D breast
SMILES,growth [1],growth [2],growth [3],growth [4],growth [5],growth [6],growth [7],growth [8],growth [9],growth [10],growth [11],growth [12],growth [13],growth [14],growth [15],growth [16],growth [17],growth [18],growth [19],growth [20]
COc1cc(C2CC(c3ccc(C)cc3)=NN2C(C)=O)ccc1Oc1ccnc2cc(Cl)ccc12 (stereo not given),63.3%,77.5%,61.6%,11.1%,32.2%,58.1%,64.3%,74.5%,86.8%,35.1%,83.8%,63.1%,92%,-15.8% (active),13.5%,81.2%,29.1%,7.55% (active),54.6%,62.2%
CCCCn1c(Cc2ccc(Cl)cc2)nc2cc(OC)c(OC)cc2c1=O,59.1%,83.6%,54.4%,102%,75.8%,72.5%,101%,-68.8% (active),-48.7% (active),59.4%,23.4%,70.1%,93.5%,71.1%,187%,69.9%,80.9%,114%,75.7%,101%
O=c1cc(-c2cccnc2)oc2c1ccc1ccccc12,86.3%,80.3%,60.5%,114%,69.6%,72.9%,61.6%,88.1%,103%,39.3%,80.2%,87%,76.2%,89.3%,106%,84.8%,76.5%,66.5%,75.3%,81.6%
O=C(C=C=Nc1ccccc1)C(=O)N=C=Cc1ccccc1,72.6%,77.7%,-51.3% (active),-20.3% (active),-58.3% (active),17.7%,102%,-35.5% (active),-16.3% (active),3.67% (active),-59.5% (active),60.8%,75.5%,50.6%,107%,51.5%,13.5%,94.8%,65.5%,17.7%
COc1ccc(C2=NNC(c3cc(Cc4ccc(O)c(C5CC(c6ccc(OC)cc6)=NN5)c4)ccc3O)C2)cc1 (stereo not given),30.9%,52.1%,-2.57% (active),45.5%,46.3%,-30.5% (active),103%,11.6%,18.4%,16%,26.9%,28.8%,112%,58.3%,93.9%,35.5%,68.6%,43%,33.7%,50.3%
CCC1=C(c2ccc(OC)cc2)C(C)Oc2cc(OC(C)=O)ccc21 (stereo not given),75%,90.4%,88.6%,98.6%,88%,74.9%,90.7%,63.5%,76.7%,53%,75.6%,68.8%,128%,72.4%,80.6%,104%,86.9%,83.5%,75.6%,65.4%
O=C(C(=O)N1CCCCC1)c1ccc(OC2OC(CO)C(O)C(O)C2O)cc1 (stereo not given),111%,98.9%,105%,107%,107%,94.4%,126%,97.7%,87.7%,101%,103%,95.9%,113%,108%,105%,86.7%,107%,110%,103%,99.6%
CCC(O)C(C)(C)C (stereo not given),99%,101%,101%,98.8%,110%,94.3%,96.3%,116%,111%,110%,122%,103%,114%,118%,110%,112%,123%,95.8%,97.7%,112%
O=C1CC(C(F)(F)F)=NN1C(=O)c1nn(-c2ccc(Cl)cc2)cc1O,79.5%,80.3%,67.3%,122%,79.3%,52.8%,77.8%,53.1%,80.4%,-0.46% (active),71.6%,71.9%,87.6%,79%,75.4%,88.7%,65.7%,106%,72.4%,84.8%
O=C1c2ccccc2C(=O)c2c1cccc2-n1nnc2ccccc21,112%,106%,76%,121%,103%,105%,88.4%,80.9%,96%,104%,59.8%,102%,105%,97.5%,119%,82.9%,115%,94.2%,107%,93.5%
[O-]/[N+](=C\C=C\c1ccccc1)c1ccccc1,100%,106%,97.4%,144%,108%,103%,96.9%,88%,85.1%,73%,87.3%,121%,107%,92.1%,110%,113%,99.9%,130%,103%,95.6%
COC(=O)CC1=C(C)/C(=C/c2[nH]c(-c3ccc[nH]3)cc2OC)N=C1C,27.9%,21.4%,-68.9% (active),6.46% (active),-13.4% (active),8.04% (active),-5.38% (active),-13.5% (active),-49% (active),-47.8% (active),-55.3% (active),6.58% (active),18.7%,10.5%,20.2%,11.3%,-17.7% (active),-14.9% (active),5.14% (active),0.172% (active)
Nc1ccc2c3c(cccc13)-c1ccccc1-2,87.4%,55.8%,32.3%,116%,95.2%,69.4%,85.9%,25.1%,32.4%,93.1%,33.9%,99.1%,99.8%,86.1%,99.6%,84%,88.4%,89.2%,95.2%,92.3%
COc1ccc2[nH]cc(/C=C3/C(=O)Nc4ccc(F)cc43)c2c1,77.2%,78.2%,73.1%,104%,68.4%,62.4%,76%,63.2%,61.6%,83.2%,62.4%,84.1%,88.5%,75.6%,104%,98.2%,108%,72.6%,84.9%,92.2%
CCOC(=O)C1=C(C)N2C(=NC3=C(CCC/C3=C\c3ccc(Cl)cc3)C2c2ccc(Cl)cc2)S1 (stereo not given),64.6%,58.1%,53.9%,58.2%,16.6%,62.3%,3.17% (active),-17% (active),-3.87% (active),-8.47% (active),-19.1% (active),23%,78.1%,48.3%,47%,12.8%,-29.2% (active),51.7%,39.4%,25.3%
COC(=O)[C@]12CC[C@@H](C)[C@H](C)[C@@H]1C1=CC[C@@H]3[C@@]4(C)C[C@@H](OC(=O)c5ccco5)[C@H](O)[C@@](C)(CO)[C@@H]4[C@H](O)C[C@@]3(C)[C@]1(C)CC2,-91.9% (active),-77.2% (active),-89.6% (active),-87.9% (active),-95% (active),-98.3% (active),-94.5% (active),-87.3% (active),-75.5% (active),-91% (active),-64.7% (active),-76.1% (active),-85.3% (active),-67.9% (active),-97.2% (active),-65% (active),-93.8% (active),-39.9% (active),-80.6% (active),-68.3% (active)
